ST2 IL33 inh: blocks human ST2 binding to IL-33 | 78,000 compounds, 2.3% hits | inhibition, % for hits at 17 µM | Q01638 | AlphaLISA ST2-Fc/biotin-IL-33 interaction, 1 h; in the data active = inhibition above about 30%
Target sequence (Q01638 whole entry, looked up): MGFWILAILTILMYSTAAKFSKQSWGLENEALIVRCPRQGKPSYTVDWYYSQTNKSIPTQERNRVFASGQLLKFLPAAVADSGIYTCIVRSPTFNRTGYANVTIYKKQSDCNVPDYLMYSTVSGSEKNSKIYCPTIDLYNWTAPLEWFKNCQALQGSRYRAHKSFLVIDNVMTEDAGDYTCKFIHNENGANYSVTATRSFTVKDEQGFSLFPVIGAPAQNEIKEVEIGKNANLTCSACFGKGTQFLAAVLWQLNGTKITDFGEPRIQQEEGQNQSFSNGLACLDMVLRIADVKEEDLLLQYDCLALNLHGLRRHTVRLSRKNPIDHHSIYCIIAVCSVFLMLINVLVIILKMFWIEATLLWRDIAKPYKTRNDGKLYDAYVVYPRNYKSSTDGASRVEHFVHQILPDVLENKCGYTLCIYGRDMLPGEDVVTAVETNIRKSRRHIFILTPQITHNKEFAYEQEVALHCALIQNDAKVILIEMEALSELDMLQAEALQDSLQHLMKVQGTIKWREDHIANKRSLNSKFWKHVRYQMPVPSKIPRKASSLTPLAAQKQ
* hit, by the source's call; i = inactive; ! = a repeat was not active. Shown is part of a subset that was picked to be rich in hits.

SMILES | ST2 IL33 inh
CC(C(=O)Nc1ccc(Br)cc1)N1C(=O)c2cccc([N+](=O)[O-])c2C1=O (stereo not drawn) | i
CC1(O)c2ccccc2C(=O)N1Cc1ccccc1 (stereo not drawn) | i
O=C(CC[C@@H]1CNC(=O)[C@@H]2C[C@H](NC(=O)c3ccc(F)c(Cl)c3)CN12)NCc1ccccc1 | i
Cc1cccc(N=C2NC(=O)/C(=C\c3ccco3)S2)c1 | 31%*
COc1cccc(NC2=C(N3CCOCC3)C(=O)c3ccccc3C2=O)c1 | 71%*
CCOC(=O)c1c(NC(=O)c2ccc(C)cc2)sc(C(C)=O)c1C | i
O=C1OC(Nc2ccc(Cl)cc2Cl)c2ccccc21 (stereo not drawn) | i
Cn1c(=O)c2c(nc(NCCCO)n2Cc2cccc3ccccc23)n(C)c1=O | i
Nc1ncnc(N2CCN(Cc3ccccc3)CC2)c1[N+](=O)[O-] | i
COc1ccccc1Nc1cc(C(F)(F)F)nc2c(OC)ccc(OC)c12 | 39%*
COc1ccc(C(=O)Nc2ccc(N3CCCC3)cc2)cc1OC | 35%*
Cc1cccc(N2CCN(S(=O)(=O)c3ccc(Br)s3)CC2)c1C | i
O=C1CC(c2ccccc2)CC2=C1C(c1ccccc1Br)Nc1ccccc1N2 (stereo not drawn) | i
CCOc1ccc(CNS(=O)(=O)c2ccc3[nH]cc(C(=O)O)c(=O)c3c2)cc1OC | i
Cc1cccc(-c2noc([C@@H]3C[C@@H](O)CN3Cc3ccc(F)cc3)n2)c1 | i
CCc1ccc(NS(=O)(=O)c2cc(Br)cc3c2N(C(C)=O)C(C)C3)cc1 (stereo not drawn) | i
O=C(NCCc1cnn(-c2ccccc2)c1)C1CC(Cc2ccccc2Cl)=NO1 (stereo not drawn) | i
O=[N+]([O-])c1ccc(N2CCN(Cc3ccoc3)CC2)cc1 | i
Cc1ccc(NCC(O)COc2ccccc2)cc1C (stereo not drawn) | 35%*
CC(=O)NC(=O)c1cc2cc(Br)ccc2oc1=Nc1cccc(F)c1 | i
Cc1nn(C(=O)c2cccnc2)c(C)c1Sc1ccc(Br)cc1 | i
O=C1/C(=C/c2ccsc2)CS/C1=C\c1ccsc1 | 39%*
Cc1nc(N2CCC(C(=O)N3CCCC(OCc4cccnc4)C3)CC2)nc2ccc(C(C)C)cc12 (stereo not drawn) | i
COc1ccc([N+](=O)[O-])cc1NC(=O)C(Cl)(Cl)Cl | i
N#Cc1ccc(NC(=O)c2cc(-c3ccc(Cl)c(Cl)c3)on2)cc1 | i
SMILES | ST2 IL33 inh
O=C(c1ccccc1)N1CCCCC1 | i
Cc1sc2ncn(CC(=O)N3CCc4ccccc4C3)c(=O)c2c1C | i
CCC1CCCCN1C(=O)c1ccc(Cl)c(Cl)c1 (stereo not drawn) | i
Cc1ccc(-c2nc3c(C)cccn3c2Nc2ccccc2)o1 | i
Cc1ccc2nc(Sc3ccccc3)c(C#N)c(=O)n2c1 | i
CC1=C(C(=O)OCCOc2ccccc2)C(c2ccccc2Cl)C2=C(CCCC2=O)N1 (stereo not drawn) | i
COc1ccccc1-c1nc2sc3c(c2c(=O)[nH]1)CCCC3 | i
CCOc1ccc(/C=C2\N=C(c3cccc(F)c3)OC2=O)cc1OC | i
Cc1ccc(-c2csc(/C(C#N)=C/c3cccnc3)n2)c(C)c1 | 34%*
CN(C)c1ccc(/C=c2\sc3nnc(-c4ccccc4Cl)n3c2=O)cc1 | i
COc1ccc(NCc2ccncc2)cc1 | i
CCOc1ccccc1N1CCN(Cc2cc3c(cc2[N+](=O)[O-])OCO3)CC1 | 30%*
Cc1ccc(C2Nc3ccc(C(=O)c4ccccc4)cc3NC3=C2C(=O)CCC3)cc1 (stereo not drawn) | i
COc1ccc(CNC(=O)c2nn3c(c2Cl)NC(c2ccco2)CC3C(F)(F)F)cc1 (stereo not drawn) | i
CCOc1ccc(C2NC(=O)c3c(sc4c3CCCC4)N2)cc1 (stereo not drawn) | i
Cc1[nH]c(-c2ccccc2)nc1C(=O)N1CCc2c(ncnc2N(C)C)C1 | i
O=c1cc(CO)oc(C(Nc2ccccn2)c2ccc3c(c2)OCO3)c1O (stereo not drawn) | i
Cc1ccc(N2C(=O)C(C)SC23C(=O)Nc2ccccc23)cc1 (stereo not drawn) | i
Cc1ccc(-c2[nH]c3ccccc3c2SCCNC(=O)C2CC2)cc1 | i
COc1ccc2cc3cc(C(=O)NCc4ccc(C)cc4)sc3nc2c1 | 31%*
CC1CCN(c2nc3c(c(=O)n(C)c(=O)n3C)n2Cc2c(F)cccc2Cl)CC1 | i
COc1cc(NC(=O)c2ccccc2)c(Cl)cc1NC(C)=O | i
Nc1nc(N)nc(-c2ccc(Oc3ccccc3)cc2)n1 | i
NC(=O)[C@H](Cc1ccc(O)cc1)NC(=O)C1=C[C@@H](NC(=O)c2cnccn2)[C@@H](O)[C@H](O)C1 | 44%*
CCC(C)NC(=O)C1CC(=O)N(c2ccc(F)cc2)C1 (stereo not drawn) | 33%*
SMILES | ST2 IL33 inh
Cc1nn(C)c(Cl)c1S(=O)(=O)N1CCOC(C(F)(F)F)C1 (stereo not drawn) | i
COc1ccc2nc3sc(C(=O)NCc4ccccc4OC)cc3cc2c1 | i
Cn1c(=O)c2c(nc(N3CCCCC3)n2CCSc2nc3ccccc3o2)n(C)c1=O | 36%*!
CC1=NN(c2ccccc2)C(=O)/C1=C/c1cccc(Br)c1 | i
Cc1cc(Cl)ccc1NC(=O)CSc1cccc2cccnc12 | i
CC(C)(C)C1CCc2onc(C(=O)Nc3cc(Br)ccc3O)c2C1 (stereo not drawn) | i
C=CC(C)(O)CC[C@H]1C(=C)CCC2[C@](C)(C(=O)O)CCC[C@@]21C (stereo partly drawn) | i
COc1ccc(-n2cc(-c3ccnc(N(C)Cc4cc(C)[nH]n4)n3)cn2)cc1 | i
Cc1nc2cc(CCO)ccc2s1 | i
Clc1ccc(CN2CCc3ccccc3C2)cc1Cl | i
Cn1c(=O)c2c(nc(N3CCCCC3)n2Cc2c(Cl)cccc2Cl)n(C)c1=O | 31%*
c1ccc(CN2CCC(NC3CCCN(c4nc5ccccc5s4)C3)CC2)nc1 (stereo not drawn) | i
O=S(=O)(c1ccc(Cl)cc1)c1nc(/C=C/c2ccccc2)oc1N1CCOCC1 | 31%*
Cc1ccc(N=Cc2nc(-c3ccccc3)oc2O)c(Br)c1 | i
O=C(NCC1CCCN(C(=O)c2ccc3[nH]ccc3c2)C1)c1ccccc1Cl (stereo not drawn) | i
COC(=O)CN1C(=O)c2cccc3cccc(c23)C1=O | i
O=C(NCCc1cccnc1)C1CCCN(C2CCN(Cc3ccccc3)CC2)C1 (stereo not drawn) | i
CC(C)(C)NC(=O)CCS(=O)(=O)c1cccs1 | i
CCCCc1ncc(CN2CCN(Cc3ccc(OCC)cc3)C(CCO)C2)[nH]1 (stereo not drawn) | i
Cc1c(C)n(CC(O)CN2CCOCC2)c2ccccc12 (stereo not drawn) | i
C[C@@H]1C(=O)O[C@H]2[C@H]1CC[C@@]1(C)Cc3sc(NC(=O)c4ccc(N(C)C)cc4)nc3[C@@H](C)[C@H]21 | i
CC(C(=O)Oc1ccc(C(C)(C)C)cc1)N1C(=O)c2ccccc2C1=O (stereo not drawn) | i
O=S(=O)(Nc1ccc(S(=O)(=O)Nc2ccc(Cl)cc2)cc1)c1ccccc1 | i
CCOCCCNC(=O)C1c2c(n(C)c3ccccc23)SCC(=O)N1C1CC1 (stereo not drawn) | i
CC(=C/c1ccccc1)/C=C1/SC(=O)N(c2ccc(O)cc2)C1=O | 45%*
C=CCN(CC=C)CCOc1ccccc1OCC | i
CCC(O)c1ccc(OCC(O)CN2CCCCC2)c(OC)c1 (stereo not drawn) | i

Assay outcomes as filed in PubChem.
